Screen size: about 2,000 compounds; about 190 (9.5%) were called active. Not shown: some 14% with an inconclusive outcome.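 Rule for the calls: active = fitted activation curve crossing 40% at a concentration no higher than the sample's top valid tested dose; inconclusive = flat fitted curve at 30% to 70% activation, or poor curve fit; inactive = signal decrease, flat curve within 30%, or the rest.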 These entries were drawn from the full list.
Assay: sustained heat shock response element induction – cell-based, mouse, luciferase, cherry-pick, dose, confirmation (AID 602296);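 note: test compounds applied by themselves with no MG132 co-treatment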
Conditions: NIH3T3-HGL HSF-1 response element luciferase, 48 h; series mostly up to 26 µM; activation: at the top concentration

activation, inactive:
O=C(NC1CCCN(Cc2ccccc2F)C1)c1cccs1 (stereo unspecified) -6.74%
O=C(O)c1cc([N+](=O)[O-])c(NCCC2=CCCCC2)c([N+](=O)[O-])c1 -5.64%
O=C(Nc1cccc(Cl)c1)C1CCCN(S(=O)(=O)c2ccc(F)cc2)C1 (stereo unspecified) -0.929%
COC(=O)Nc1ccc(S(=O)(=O)Nc2cccc3ccccc23)cc1 -34.8%
O=C(CCn1c(=O)oc2ccccc21)Nc1ccccc1 5.77%
CC1(C)Cc2nc(NCCN3CCOCC3)c(C#N)cc2CO1 -12.8%
CC(=O)C1=C(O)C(=O)N(c2nccs2)C1c1ccccc1 (stereo unspecified) -6.69%
Cc1[nH]nc(-c2ccc(O)c(C)c2O)c1-c1cnn(-c2ccccc2)c1 -13.3%
CCOC(=O)C1=C(C)Nc2ncnn2C1c1ccc2c(c1)OCO2 (stereo unspecified) -2.17%
COCCCNC(=O)c1c[nH]c2ccc(S(=O)(=O)N3CCc4ccccc43)cc2c1=O -7.37%
NS(=O)(=O)c1ccc(CCNC(=O)c2ccc([N+](=O)[O-])s2)cc1 -4.33%
CC(=O)Cc1cc(O)c2ccccc2c1OC(=O)c1ccccc1 9.89%
O=C1CC(NNc2ccccc2)C(=O)N1c1ccccc1 (stereo unspecified) -54.7%
Cc1cc(NC(=O)c2cc(C)on2)n(-c2ccccc2)n1 -10.5%
CCOC(=O)c1c(NC(=O)c2nn(CC)cc2Br)c(C#N)nn1-c1ccccc1 -52.7%
Cc1oc2ccc(NS(=O)(=O)c3ccc(C(C)(C)C)cc3)cc2c1C(=O)Nc1ccccc1 -31.3%
CCCc1[nH]nc2c1C(c1cc(OC)ccc1F)C(C#N)=C(N)O2 (stereo unspecified) -18.2%
O=C(CN1C(=O)NC(Cc2c[nH]c3ccccc23)C1=O)Nc1cccc(S(=O)(=O)N2CCOCC2)c1 (stereo unspecified) -5.34%
CCOC(=O)C(C)(C)N(Cc1ccc(C)cc1)S(=O)(=O)c1ccc(Cl)c([N+](=O)[O-])c1 -87.3%
Oc1ccc(-c2cnc(-c3ccc(O)cc3)nc2)cc1 -63.3%
Cc1cccc2cc(CN(Cc3ccco3)C(c3nnnn3CCc3ccccc3)C(C)C)c(=O)[nH]c12 (stereo unspecified) -36.5%
COCCNC(=O)c1cccc(OC2CCN(Cc3ccc(Cl)c(F)c3)CC2)c1 -23.6%
CCCCOCCCN1CC(=O)N2[C@@H](Cc3c([nH]c4ccccc34)C2(C)C)C1=O -3.37%
Cc1ccc(-c2cc(C(F)(F)F)c(C#N)c(SCC(=O)O)n2)cc1 -15.1%
CCOC(=O)C1=C(c2ccccc2)NC(=O)NC1c1cc(Br)c(O)c(OC)c1 (stereo unspecified) -26.7% [at 12 µM]
CCCn1nc([N+](=O)[O-])c(C(C#N)c2nc3ccccc3o2)c(Cl)c1=O (stereo unspecified) -72.7%
O=C(COC(=O)c1ccc(S(=O)(=O)NCc2ccco2)cc1)Nc1ccccc1OC(F)F 7.76%
Cc1cc(C)nc(Sc2nc(Cl)nc(N(c3ccccc3)c3ccccc3)n2)n1 -20.4%
COc1cc(-c2nc(-c3ccc4c(c3)-c3ccccc3S4(=O)=O)c(-c3ccccc3)[nH]2)cc(OC)c1O -40.3%
CCC(=O)Nc1c(S(=O)(=O)c2ccccc2)c2nc3ccccc3nc2n1C(C)c1ccccc1 (stereo unspecified) -20.5%
CCOc1cc(/C=C2/C(=O)ON=C2C)ccc1OCc1ccc(F)cc1 44.8%
O=C(CSc1ncn[nH]1)c1cccc([N+](=O)[O-])c1 -0.937%
COc1cc(-c2nnc3sc(Cc4ccc(Cl)cc4)nn23)cc(OC)c1OC -27.6%
O=C(CN(C(=O)c1csnn1)c1ccc(F)c(Cl)c1)NCc1ccc(F)cc1 -5.21%
CC(C)(C)Cc1nc2ccccc2n1CCc1ccccc1 -18.4%
COC(=O)c1ccc(CSc2nc3ccccc3c(=O)n2CC(C)C)o1 11%
CC(c1ccc(F)cc1)n1c(Cn2ncc3ccccc3c2=O)n[nH]c1=S (stereo unspecified) 12.2%
OC(CNCc1ccco1)Cn1c2ccc(Br)cc2c2cc(Br)ccc21 (stereo unspecified) 3.97%
COc1ccccc1N1CCN(C(=O)c2ccc3c(=O)n(Cc4ccco4)c(=S)[nH]c3c2)CC1 4.32%
CCCCNC(=S)N(Cc1ccco1)Cc1cc2cc3c(cc2[nH]c1=O)OCCO3 -47%
O=C1N/C(=C\c2ccc(O)cc2)C(O)=C1C=NCc1ccccc1 -52%
Cc1cccc(C(C#N)c2ccc(Cl)nn2)c1 (stereo unspecified) 5.31%
COc1ccc2[nH]c(C)c(CCNc3ccc(C(F)(F)F)cc3[N+](=O)[O-])c2c1 -55.4%
O=S(=O)(c1ccccc1)c1ncc(C(F)(F)F)cc1Cl -104%
O=C(CCCn1c(=S)[nH]c2ccc(Br)cc2c1=O)NCC1CCCO1 (stereo unspecified) 2.17%
COc1ccc(C(=O)N(C)CC(O)c2ccccc2)cc1OC1CCN(C(C)=O)CC1 (stereo unspecified) -5.01%
O=C1c2ccccc2-c2onc3ccc(N4CCCC4)c1c23 26.1%
COC(=O)Cc1ccc(NC(=O)c2ccc(C)c(C)c2)cc1 -71.3%
CCOC(=O)c1c(S(=O)(=O)NCC2CCN(CCc3cccs3)CC2)c(C)n(C)c1C 5.71%
Cc1nn(C)c(Oc2ccccc2)c1CCNS(=O)(=O)c1ccc(Cl)cc1 -52.3%
CN1C(=O)C2(c3ccccc31)N(C)CC(c1ccccn1)C21SC(=S)N(Cc2ccco2)C1=O (stereo unspecified) -66.3%
COC(=O)C1=C(C)NC(=S)NC1c1ccc(-c2cccc(Cl)c2)o1 (stereo unspecified) -17.3%
Cc1ccc(C(c2c(C)nn(-c3ccccc3)c2N)c2c(C)nn(-c3ccccc3)c2N)cc1 -5.45%
COc1cc(CNC2CCCC2)cc(OC)c1 2.54%
CCn1c(SCC(=O)N2CCOCC2)nc2oc3c(Cl)cc(Cl)cc3c(=O)c2c1=O 7.32%
CC(=O)c1ccc(NC(=O)CCCN2C(=O)/C(=C/C(C)=C/c3ccccc3)SC2=S)cc1 -9.9%
Cc1noc(C)c1COC(=O)c1ccccc1Oc1ccccc1 -13.4%
CCc1nnc(NC(=O)C(NC(=O)c2ccccc2Cl)C(C)C)s1 (stereo unspecified) -4.42%
COC(=O)c1sccc1NC(=O)Nc1cccc(F)c1 -0.711%
Cc1cc(SCC(=O)N/N=C/c2ccc(O)c(O)c2)c(C)cc1Br -70.1%
Cn1c(SCc2cccc(C(F)(F)F)c2)nnc1-c1ccco1 6.26%
Clc1ccc(CSc2nnc(-c3sccc3-n3cccc3)o2)cc1 -42.5%
Fc1ccc(Sc2ccccc2CNC2=NCCN2)cc1 -23.8%
O=S(=O)(c1ccc(Cl)c(NC(=S)N/N=C/c2ccc(O)cc2)c1)N1CCOCC1 -6.39%
O=c1c(Cl)cc(Cl)nn1-c1ccccc1 -99.9%
CCc1cc2c(SCC#N)ncnc2s1 11.3%

— PubChem BioAssay AID602296 (Broad Institute, 2012)
